Laboratory results as given in PubChem BioAssay AID489039 (National Center for Advancing Translational Sciences (NCATS), 2010).
Values joined by “and” are separate entries in the source; they are usually repeats but may differ in a detail not shown here. Equal entries are not always repeated. Results filed as inconclusive are left out. Unmarked numbers belong to inactive results. Active and inactive are the calls of the source. The call rests on the fitted dose curve; in most records, active means well fitted inhibition curve with a large enough effect; inconclusive means small, poorly fitted or top-dose-only effect, or effect the other way; inactive means no such curve, though single readings can be large or run the other way.

The molecules below were run against Nuclear receptor ROR-alpha (Homo sapiens) (UniProt P35398) (assay: ROR alpha selectivity assay for inhibitors of ROR gamma transcriptional activity). Settings: Drosophila S2 Gal4-RORalpha UAS-luciferase, 20 h; series mostly up to 92.2 µM; activity change, negative = inhibition: at the top concentration.
Excerpt: NIH Molecular Libraries Probe Production Network [MLPCN] NIH Chemical Genomics Center [NCGC] MLPCN Grant: R03 DA026211-01 Assay Provider: Dan Littman, New York University Assay Overview: The retinoic acid-related orphan receptor (ROR) gamma is a transcription factor that has a central role in the differentiation of Th17 cells, a subset of T helper cells that secrete the inflammatory cytokines IL-17A, IL-17F, and IL-22. Th17 cells have been implicated in graft versus host disease, autoimmune disease and asthma. RORgamma is induced in naive T helper cells in the presence of TGF-beta combined with IL-6, IL-21, or IL-23, and thereafter directs the expression of the Th17 lineage cytokines. To identify nonselective inhibitors, a Drosophila Schneider cell line was stably transfected with two vectors: a gene expressing a fusion of the Gal4 DNA binding domain and the transactivation domain of the ROR alpha, under the control of the metallothionine promoter and a Photinus luciferase reporter regulated by the Gal4 binding site enhancer, UAS. […] Small molecule inhibitors that inhibit RORgamma and RORalpha, or components common to both, will be active in both assays and thus scored as nonselective.
Assay Protocol Summary: For screening, 600 cells in 4 uL/well were dispensed into white solid 1536-well plates (Grenier) using a solenoid-based dispenser. Following transfer of 23 nL compound or DMSO vehicle by a pin tool, the plates were incubated 1 hr at ambient temperature, and 1 uL/well copper sulfate (700 uM final concentration) was added. The plates were centrifuged 15 s at 1000 RPM and incubated 20 hr at ambient temperature. After addition of 1.5 uL Photinus luciferase detection reagent, the plates were incubated 10 min at ambient temperature and then read by an ViewLux (Perkin Elmer) to detect luminescence.

Row | Compound | Potency | activity change, negative = inhibition
1 | COc1ccc2nc(NNC(=O)COc3ccccc3)sc2c1 | 6.45 µM (active) | –
2 | COc1cc(OC)c(C(c2ccccc2)C(C)(C)C(=O)N2CC(C)CC(C)C2)c(OC)c1 (stereo not given) | 16.2 µM (active) | –
3 | CC(C)(C)c1ccc([S+](=O)([O-])Nc2ccccc2C(O)(C(F)(F)F)C(F)(F)F)cc1 | 18.2 µM (active) | –
4 | O=C(CCCN1C(=O)/C(=C/c2ccccc2Cl)SC1=S)Nc1cccnc1 | 1.82 µM (active) | –
5 | COc1ccc(C(CC(=O)N2CCCC(C)C2)c2c(O)cc(OC)cc2OC)cc1 (stereo not given) | – | 3.66%
6 | COc1ccc(-c2c[n+]3c(n2-c2ccc(C)cc2)CCCCC3)cc1 | 10.2 µM (active) | –
7 | CC1CCCN(C(=O)CC(c2ccccc2)c2ccc(O)cc2)C1 (stereo not given) | – | -19.1%
8 | CCn1cc(C(=O)O)c(=O)c2cnc(N3CCN(C(=S)NC(=O)c4ccccc4)CC3)nc21 | 22.9 µM (active) | –
9 | COc1cc(O)c(C(CC(=O)N2CCCC(C)C2)c2ccc(-c3ccccc3)cc2)c(OC)c1 (stereo not given) | – | -20.9%
10 | CCOc1cccc(-c2cc(-c3n[nH]c(=S)n3CC)c3ccccc3n2)c1 | 7.24 µM (active) and 18.2 µM (active) | –
11 | CCOC(=O)C1CCN(CC(=O)Nc2cc(C)nn2-c2nc3ccccc3s2)CC1 | 20.4 µM (active) | –
12 | CC1CCCN(C(=O)CC(c2ccccc2)c2ccccc2O)C1 (stereo not given) | – | 20.8%
13 | COCC1CCCN(C(=O)CC(c2ccc3c(c2)OCO3)c2c(O)cc(OC)cc2OC)C1 (stereo not given) | – | -3.63%
14 | CC1=C(\C=C/C(C)=C/C=C\C(C)=C\C(=O)O)C(C)(C)CCC1 | – | 18.6% [at 20 µM]
15 | Cc1cc(C)c2sc(NC(=O)c3ccc(N4C(=O)CCC4=O)cc3)nc2c1 | 0.407 µM (active) | –
16 | COc1ccc(CNC(=O)[C@H](Cc2ccccc2)NC(=O)C2CCN(C(=O)[C@@H]3CCCN3C(=O)OC(C)(C)C)CC2)cc1 | – | -11.6%
17 | CCOC(=O)Cn1c(CN2CCc3ccccc3C2)nc2c1c(=O)n(C)c(=O)n2C | 16.2 µM (active) | –
18 | Cc1cccc(C(CC(=O)NCc2ccco2)c2ccccc2)c1O (stereo not given) | – | 91.2%
19 | Cc1ccc(OCCCC(=O)Nc2nc3ccccc3[nH]2)cc1 | 8.12 µM (active) | –
20 | COc1cc(O)c(C(CC(=O)N2CCCC(C)C2)c2ccc(C(C)C)cc2)c(OC)c1 (stereo not given) | 36.3 µM (active) | –

Row | Compound | Potency | activity change, negative = inhibition
21 | CC1CCCN(C(=O)CC(c2ccc3c(c2)OCO3)c2cc(C(C)C)ccc2O)C1 (stereo not given) | – | 17.7%
22 | COc1cc(O)c(C(CC(=O)N2CCCC(C)C2)c2ccc3ccccc3c2)c(OC)c1 (stereo not given) | – | -28%
23 | COc1cc(O)c(C(CC(=O)N2CCCC(COc3ccc(F)cc3)C2)c2ccc3c(c2)OCO3)c(OC)c1 (stereo not given) | – | 16.6%
24 | COc1cc(O)c(C(CC(=O)NCC2CCCCC2)c2ccc3c(c2)OCO3)c(OC)c1 (stereo not given) | – | -20.1%
25 | O=C(/C=C/c1ccc(S(=O)(=O)N2CCOCC2)cc1)NC(=S)Nc1ccc(N2CCOCC2)cc1 | 14.4 µM (active) | –
26 | COc1ccccc1C(CC(=O)N1C[C@H](C)C[C@H](C)C1)c1ccccc1 (stereo not given in full) | 51.2 µM (active) | –
27 | CCOc1ncccc1C(=O)OCC(=O)Nc1ccc(-c2nc3ccc(C)cc3s2)cc1 | 7.24 µM (active) | –
28 | COc1cc(O)c(C(CC(=O)N2CCCCC2)c2ccc3c(c2)OCO3)c(OC)c1 (stereo not given) | – | 5.12%
29 | COC(=O)c1ccc(OCC(=O)c2ccc(O)cc2O)cc1 | 0.0575 µM (active) | –
30 | Cc1nn(-c2cc(C)c3ccccc3n2)c2c1C1C(C2)C1(C)C (stereo not given) | 8.12 µM (active) | –
31 | C[C@@H]1[C@H](C)CC[C@]2(C(=O)O)CC[C@]3(C)C(=CC[C@@H]4[C@@]5(C)CC[C@H](O)C(C)(C)[C@H]5CC[C@]43C)[C@@H]12 | 18.2 µM (active) | –
32 | COc1cc(O)c(C(CC(=O)N2CC(C)NC(C)C2)c2ccc3c(c2)OCO3)c(OC)c1 (stereo not given) | – | -10.8%
33 | COCOc1cc(OC)cc(OC)c1C(CC(=O)N1CC(C)CC(C)C1)c1ccc2c(c1)OCO2 (stereo not given) | – | -81.7%
34 | CC(C)(C)c1ccc(S(=O)(=O)Nc2ccc(C(O)(C(F)(F)F)C(F)(F)F)cc2)cc1 | 18.2 µM (active) | –
35 | COc1cc(C)nc(-n2nc(C)cc2OC)n1 | 8.12 µM (active) | –
36 | COc1ccc(C(CC(=O)N2CCCC(C)C2)c2ccccc2)cc1 (stereo not given) | – | -15.6%
37 | Cc1ccc(C)c(/C=N/n2cc(-c3ccccc3)[nH]c2=S)c1 | 0.911 µM (active) | –
38 | COc1cc(O)c(C(CC(=O)N2CCCC(C)(C)C2)c2ccc3c(c2)OCO3)c(OC)c1 (stereo not given) | – | -12.2%
39 | COc1cc(O)c(C(CC(=O)N2CCCC2)c2ccc3c(c2)OCO3)c(OC)c1 (stereo not given) | – | -18.2%
40 | COc1cc(O)c(C(CC(=O)NC2CCCc3ccccc32)c2ccc3c(c2)OCO3)c(OC)c1 (stereo not given) | – | -3.21%
